PubChem BioAssay AID1159580 (chemical genetic matrix, 2015)
The whole screen tested about 5,500 compounds, of which about 2,000 (36%) were called active. About 18% were inconclusive and are not listed. Cut-off read from the data, not from the text of the source: active = normalized growth mostly below about 0.91 (no sharp cut-off); inconclusive = no clear call, values can overlap the other calls; inactive = mostly above about 0.92. Some of the results follow.

Assay: chemical genetic growth profiling, strain panel (AID 1159580);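 note: tested at 20 µM; growth read once vehicle control cultures reached saturation at 30 °C; 1 = growth at the plate median or of vehicle wells; lower values mean less growth of the strain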
Conditions: growth OD
[1] = S. cerevisiae deletion strains, locus YAL013W, strain DEP1, active compounds read low
[2] = S. cerevisiae deletion strains, locus YBR229C, strain ROT2, active compounds read low
[3] = S. cerevisiae deletion strains, locus YDL101C, strain DUN1, active compounds read low
[4] = S. cerevisiae deletion strains, locus YDR150W, strain NUM1, active compounds read low
[5] = S. cerevisiae deletion strains, locus YEL061C, strain CIN8, active compounds read low
[6] = S. cerevisiae deletion strains, locus YGR078C, strain PAC10, active compounds read low
[7] = S. cerevisiae deletion strains, locus YHR030C, strain SLT2, active compounds read low
[8] = S. cerevisiae deletion strains, locus YJR043C, strain POL32, active compounds read low
[9] = S. cerevisiae deletion strains, locus YJR075W, strain HOC1, active compounds read low
[10] = S. cerevisiae deletion strains, locus YLR039C, strain RIC1, active compounds read low
[11] = S. cerevisiae deletion strains, locus YLR262C, strain YPT6, active compounds read low
[12] = S. cerevisiae deletion strains, locus YMR263W, strain SAP30, active compounds read low
[13] = S. cerevisiae deletion strains, locus YMR307W, strain GAS1, active compounds read low
[14] = S. cerevisiae deletion strains, locus YNL322C, strain KRE1, active compounds read low
[15] = S. cerevisiae deletion strains, locus YPL055C, strain LGE1, active compounds read low
[16] = S. cerevisiae deletion strains, locus YPL241C, strain CIN2, active compounds read low
[17] = S. cerevisiae strains, strain wild type, active compounds read low
[18] = S. cerevisiae deletion strains, locus YAL040C, strain CLN3, active compounds read low
[19] = S. cerevisiae deletion strains, locus YCL061C, strain MRC1 (second series), active compounds read low
[20] = S. cerevisiae deletion strains, locus YDR363W, strain ESC2, active compounds read low
[21] = S. cerevisiae deletion strains, locus YER002W, strain NOP16, active compounds read low
[22] = S. cerevisiae deletion strains, locus YNL175C, strain NOP13, active compounds read low
[23] = S. cerevisiae deletion strains, locus YNL197C, strain WHI3, active compounds read low
[24] = S. cerevisiae deletion strains, locus YNL224C, strain SQS1, active compounds read low
[25] = S. cerevisiae deletion strains, locus YOR083W, strain WHI5 (second series), active compounds read low

Measured: normalized growth

CC(OCc1ccccc1)C(NC(=O)OC(C)(C)C)C(N)=O (stereo unspecified)
inactive: [1] 0.998 | [2] 0.994 | S. cerevisiae deletion strains, locus YCL061C, strain MRC1, active compounds read low 0.993 | [3] 0.993 | S. cerevisiae deletion strains, locus YDL134C, strain PPH21, active compounds read low 0.994 | [4] 0.985 | [5] 0.988 | [6] 0.997 | [7] 0.903 | S. cerevisiae deletion strains, locus YHR087W, strain rtc3, active compounds read low 0.988 | S. cerevisiae deletion strains, locus YJL187C, strain SWE1, active compounds read low 1 | [8] 0.974 | [9] 1.02 | [10] 0.977 | S. cerevisiae deletion strains, locus YLR058C, strain SHM2 (second series), active compounds read low 1 | S. cerevisiae deletion strains, locus YLR085C, strain ARP6, active compounds read low 1.02 | [11] 0.864 | S. cerevisiae deletion strains, locus YML094W, strain GIM5, active compounds read low 1.04 | S. cerevisiae deletion strains, locus YMR219W, strain ESC1, active compounds read low 0.991 | [12] 0.976 | [13] 1.07 | S. cerevisiae deletion strains, locus YNL153C, strain GIM3, active compounds read low 0.998 | S. cerevisiae deletion strains, locus YNL298W, strain CLA4 (second series), active compounds read low 0.974 | [14] 0.985 | S. cerevisiae deletion strains, locus YNR030W, strain Alg12, active compounds read low 0.961 | [15] 1.02 | [16] 1 | S. cerevisiae deletion strains, locus YPR135W, strain CTF4, active compounds read low 0.9 | [17] 0.971

COc1cc(-c2ccc(=O)[nH]n2)ccc1OC(F)F
inactive: [18] 0.975 | [19] 1.01 | [20] 0.997 | [21] 1 | [6] 1.01 | [9] 1 | [13] 0.995 | S. cerevisiae deletion strains, locus YNL128W, strain TEP1, active compounds read low 1.01 | [22] 1.03 | [23] 0.994 | [24] 1.01 | [14] 0.997 | [25] 1.02 | [15] 1.02 | [16] 1

Cn1ccnc1
inactive: [1] 1.01 | [18] 1.01 | [19] 1 | [4] 1 | [20] 1.01 | [21] 1 | [6] 1.01 | [12] 1.01 | [13] 1 | [22] 1 | [23] 1 | [24] 1.01 | [25] 1.02 | [15] 1

CC(=O)O[C@H]1CC[C@@]2(C)C(CC[C@]3(C)C2C(=O)C=C2C4[C@@H](C)[C@H](C)CC[C@]4(C(=O)O)CC[C@]23C)C1(C)C (stereo partly specified)
active: S. cerevisiae deletion strains, locus YKL009W, strain mrt4, active compounds read low 1.52 [resistant] | S. cerevisiae deletion strains, locus YKL085W, strain MDH1 (second series), active compounds read low 1.08 [resistant] | S. cerevisiae deletion strains, locus YKL085W, strain MDH1, active compounds read low 1.08 [resistant]
inactive: [1] 1 | S. cerevisiae deletion strains, locus YBR021W, strain FUR4, active compounds read low 1.03 | [2] 1.01 | S. cerevisiae deletion strains, locus YCL029C, strain bik1, active compounds read low 0.989 | S. cerevisiae deletion strains, locus YDL035C, strain GPR1, active compounds read low 0.993 | S. cerevisiae deletion strains, locus YDL074C, strain BRE1, active compounds read low 0.981 | [3] 1.01 | S. cerevisiae deletion strains, locus YDL185W, strain tfp1, active compounds read low 0.971 | S. cerevisiae deletion strains, locus YDL192W, strain arf1, active compounds read low 0.992 | S. cerevisiae deletion strains, locus YDR101C, strain arx1, active compounds read low 1.01 | S. cerevisiae deletion strains, locus YDR162C, strain NBP2, active compounds read low 1.03 | S. cerevisiae deletion strains, locus YDR318W, strain mcm21, active compounds read low 0.995 | S. cerevisiae deletion strains, locus YDR388W, active compounds read low 1 | S. cerevisiae deletion strains, locus YDR502C, strain sam2, active compounds read low 0.982 | [5] 1.01 | S. cerevisiae deletion strains, locus YER110C, active compounds read low 0.988 | S. cerevisiae deletion strains, locus YER155C, strain BEM2, active compounds read low 1.01 | S. cerevisiae deletion strains, locus YER167W, strain BCK2, active compounds read low 0.991 | S. cerevisiae deletion strains, locus YGL078C, strain dbp3, active compounds read low 1.01 | S. cerevisiae deletion strains, locus YGL086W, strain mad1, active compounds read low 1.04 | S. cerevisiae deletion strains, locus YGL248W, strain PDE1, active compounds read low 1.01 | [6] 1.01 | S. cerevisiae deletion strains, locus YGR135W, strain pre9, active compounds read low 1 | S. cerevisiae deletion strains, locus YGR229C, strain SMI1, active compounds read low 0.994 | S. cerevisiae deletion strains, locus YGR252W, strain gcn5, active compounds read low 1 | [7] 1.01 | S. cerevisiae deletion strains, locus YHR079C, strain IRE1 (second series), active compounds read low 0.997 | S. cerevisiae deletion strains, locus YHR094C, strain hxt1, active compounds read low 0.989 | S. cerevisiae deletion strains, locus YHR129C, strain ARP1, active compounds read low 1.01 | S. cerevisiae deletion strains, locus YHR200W, strain rpn10, active compounds read low 1.01 | S. cerevisiae deletion strains, locus YIL066C, strain RNR3, active compounds read low 1 | S. cerevisiae deletion strains, locus YIL073C, strain SPO22, active compounds read low 1.03 | S. cerevisiae deletion strains, locus YIL125W, strain kgd1, active compounds read low 0.98 | S. cerevisiae deletion strains, locus YIR030C, strain dcg1, active compounds read low 0.992 | S. cerevisiae deletion strains, locus YJL095W, strain BCK1, active compounds read low 1.02 | S. cerevisiae deletion strains, locus YJL134W, strain LCB3, active compounds read low 1.01 | S. cerevisiae deletion strains, locus YJL168C, strain set2, active compounds read low 0.988 | S. cerevisiae deletion strains, locus YJL187C, strain SWE1 (second series), active compounds read low 1 | [8] 1.02 | S. cerevisiae deletion strains, locus YKL068W, active compounds read low 1.03 | S. cerevisiae deletion strains, locus YKR001C, strain vps1, active compounds read low 0.978 | [10] 0.99 | S. cerevisiae deletion strains, locus YLR058C, strain SHM2, active compounds read low 1 | S. cerevisiae deletion strains, locus YLR102C, strain apc9, active compounds read low 0.99 | [11] 1.02 | S. cerevisiae deletion strains, locus YLR268W, strain sec22, active compounds read low 0.979 | S. cerevisiae deletion strains, locus YLR330W, strain CHS5, active compounds read low 1.01 | S. cerevisiae deletion strains, locus YLR342W, strain FKS1 (second series), active compounds read low 0.99 | S. cerevisiae deletion strains, locus YLR371W, strain rom2, active compounds read low 0.984 | S. cerevisiae deletion strains, locus YLR418C, strain cdc73, active compounds read low 0.946 | S. cerevisiae deletion strains, locus YML016C, strain PPZ1, active compounds read low 1.01 | S. cerevisiae deletion strains, locus YML032C, strain rad52, active compounds read low 0.981 | S. cerevisiae deletion strains, locus YML124C, strain tub3, active compounds read low 0.995 | S. cerevisiae deletion strains, locus YMR078C, strain ctf18, active compounds read low 1.01 | S. cerevisiae deletion strains, locus YMR223W, strain ubp8, active compounds read low 0.985 | [13] 1.1 | S. cerevisiae deletion strains, locus YNL067W, strain RPL9B, active compounds read low 1.01 | S. cerevisiae deletion strains, locus YNL233W, strain BNI4, active compounds read low 1.02 | S. cerevisiae deletion strains, locus YNL250W, strain rad50, active compounds read low 0.989 | S. cerevisiae deletion strains, locus YNL271C, strain bni1, active compounds read low 0.991 | S. cerevisiae deletion strains, locus YNL298W, strain CLA4, active compounds read low 1.01 | S. cerevisiae deletion strains, locus YNL307C, strain MCK1, active compounds read low 0.987 | S. cerevisiae deletion strains, locus YNR052C, strain pop2, active compounds read low 0.978 | S. cerevisiae deletion strains, locus YOL006C, strain TOP1, active compounds read low 0.978 | S. cerevisiae deletion strains, locus YOL012C, strain htz1 0.848 | S. cerevisiae deletion strains, locus YOL147C, strain pex11, active compounds read low 0.991 | S. cerevisiae deletion strains, locus YOR061W, strain CKA2, active compounds read low 0.99 | S. cerevisiae deletion strains, locus YOR069W, strain VPS5, active compounds read low 1.01 | S. cerevisiae deletion strains, locus YOR136W, strain idh2, active compounds read low 0.987 | S. cerevisiae deletion strains, locus YOR144C, strain elg1, active compounds read low 0.992 | S. cerevisiae deletion strains, locus YOR184W, strain ser1, active compounds read low 0.995 | S. cerevisiae deletion strains, locus YOR316C, strain cot1, active compounds read low 0.995 | [15] 0.994 | [16] 1.01 | S. cerevisiae deletion strains, locus YPR119W, strain clb2, active compounds read low 1.01 | S. cerevisiae deletion strains, locus YPR141C, strain kar3, active compounds read low 0.995 | S. cerevisiae deletion strains, locus YPR163C, strain tif3, active compounds read low 1.01 | S. cerevisiae deletion strains, locus YPR167C, strain met16, active compounds read low 0.978 | S. cerevisiae deletion strains, strain wtn01, active compounds read low 0.977 | [17] 1
